Consider five compounds from the supplement of paper PMC7184167.

Molecules are shown by their SMILES. Counter-ions that a name gives are not always drawn.

For the assay, the system named is replication-induced senescent mouse newborn dermal fibroblasts (NBF). Description: relative cell viability of senescent cells (fraction); higher = less killing of senescent cells. The following applies: 1 µM; 3 days. How it is done: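 Replication-induced senescent newborn mouse skin fibroblasts (NBFs) in 24-well plates were treated with a Selleck FDA-approved drug library at 1 µM for 3 days.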
Consider `COc1ccc2[nH]c([S@@+]([O-])Cc3ncc(C)c(OC)c3C)nc2c1` [NEXIUM (esomeprazole magnesium)], for which the relative cell viability came to 1.07.

`[I-].[K+]` [Potassium Iodide] had a relative cell viability of 0.937.

`C#Cc1cccc(Nc2ncnc3cc(OCCOC)c(OCCOC)cc23)c1` [Erlotinib HCl (OSI-744)]: the relative cell viability is 0.672.

For the compound `CN(C)c1cc(NC(=O)CNC(C)(C)C)c(O)c2c1CC1CC3C(N(C)C)C(=O)C(C(N)=O)=C(O)C3(O)C(=O)C1=C2O` (stereo not given) [Tigecycline], the relative cell viability came to 0.694.

In the case of `CNS(=O)(=O)CCc1ccc2[nH]cc(C3CCN(C)CC3)c2c1` [Naratriptan HCl], the relative cell viability came to 1.14.
